Calls of active or inactive are those of the source.

Assay [1] concerns PRMT1 (protein arginine N-methyltransferase 1). Description: small molecules binding arginine methyltransferase PRMT1 – biochemical, small-molecule microarray, 635 nm fluorescence, primary screen (AID 1088).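 Further: binding of Prmt1 protein to compounds spotted on small-molecule microarray slides.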 The following applies: higher = more signal.
The nature of assay [2]: growth effects on S. cerevisiae YJM789 – YJM789 clinical isolate, OD600, 24 h, basal, primary screen (AID 1089).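 Further: growth of clinical yeast isolate S. cerevisiae YJM 789 seeded 1000 cells per well; test concentration not given here.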 The following applies: higher = more signal, called active from +8 up or from −8 down.
Assay [3] in a line: S. pombe growth modifiers, basal conditions – strain 972, OD600, 24 h, no modulator, primary screen (AID 1090).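 Further: basal condition with compound alone and no growth modifier present; test concentration not given here.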 The following applies: S. pombe 972 growth, higher = more signal, called active from +8 up or from −8 down.
A short description of assay [4]: budding yeast growth modifiers under rapamycin – strain BY4716, OD600, 96 h, primary screen (AID 1091). Further: test concentration not given here. The conditions noted are these: S. cerevisiae BY4716 + rapamycin, higher = more signal, called active from +8 up or from −8 down.
Assay [5] has as its target Torsin-1A-interacting protein 2 (Homo sapiens) (UniProt Q8NFQ8). Description: small molecules binding lysate-expressed LULL1 – cell lysate, human LULL1 lysate, 635/667 nm fluorescence, primary screen (AID 1092).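 Further: probe is lysate of COS7 cells overexpressing human LULL1; score merges per-feature 667 nm fluorescence with signal-to-noise.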 The conditions noted are these: small-molecule microarray, hLULL1 lysate binding, 635 nm fluorescence; higher = more signal.
Assay [6] can be described thus: optical density change of DRC41 E. coli – strain DRC41, OD650, 24 h, E. coli filamentation project, primary screen (AID 1093).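 Further: MC1000 strain lacking acrAB efflux and sulA so SOS filamentation is blocked; test concentration not given here.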 The conditions noted are these: E. coli DRC41 growth, higher = more signal, called active from +8 up or from −8 down.
Assay [7] in a line: probe aLefty2 binding to arrayed compounds – biochemical, biotinylated probe, 635/667 nm fluorescence, primary screen (AID 1094).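 Further: score merges spot fluorescence near 667 nm with spot signal-to-noise ratio.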 The following applies: small-molecule microarray, higher = more signal.
For assay [8], the system named is Noggin (protein binding on small-molecule microarray). Description: small molecules binding Noggin protein – biochemical, 635/667 nm fluorescence, primary screen (AID 1095).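 Further: score merges 667 nm feature fluorescence with signal to noise over triplicate slides.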 The conditions noted are these: 635 nm fluorescence, higher = more signal.
The target in assay [9] is Neurogenic locus notch homolog protein 3 (Homo sapiens) (UniProt Q9UM47). Put plainly: small molecules binding NOTCH3 protein – biochemical, 635/667 nm fluorescence, primary screen (AID 1096). The conditions noted are these: small-molecule microarray, 635 nm fluorescence, higher = more signal.
The nature of assay [10]: probe aEGFR binding to arrayed compounds – biochemical, biotinylated probe, 635/667 nm fluorescence, primary screen (AID 1097).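 Further: probe is a biotinylated anti-EGFR antibody binding compounds printed on slides; score combines fluorescence near 667 nm and signal to noise of each spot.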 The following applies: small-molecule microarray, higher = more signal.
For assay [11], the system named is Plasmodium falciparum Sir2 (PF13_0152, Sir2A). Description: Plasmodium falciparum Sir2A binding compounds – biochemical, small-molecule microarray, 635 nm fluorescence, primary screen (AID 1098).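 Further: score merges spot fluorescence intensity with its signal-to-noise ratio.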 The conditions noted are these: fluorescence 635 nm, higher = more signal.
The nature of assay [12]: probe aDKK1 binding to arrayed compounds – biochemical, biotinylated probe, 635/667 nm fluorescence, primary screen (AID 1099).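 Further: score merges 667nm spot fluorescence with signal to noise across triplicate slides; reference of the scale not given here.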 The following applies: small-molecule microarray, higher = more signal.
A short description of assay [13]: probe aCHRDL2 binding to arrayed compounds – biochemical, biotinylated probe, 635/667 nm fluorescence, primary screen (AID 1100). The conditions noted are these: small-molecule microarray, higher = more signal.
Assay [14] can be described thus: change in splice reporter luminescence, either direction, cell-based, HEK293, spliceosome inhibition project, primary screen (AID 1101).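 Further: HEK293 cells carrying a splicing-competent luciferase reporter gene; test concentration not given here.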 The following applies: HEK293 splicing luciferase reporter, 24 h, higher = more signal, called active from +8 up or from −8 down. For orientation: A reporter such as luciferase makes a cellular process visible.
For assay [15], the target named is Fibroblast growth factor 10 (Homo sapiens) (UniProt O15520). Description: compounds binding fibroblast growth factor 10 – biochemical, small-molecule microarray, 635 nm fluorescence, primary screen (AID 1102). The conditions noted are these: FGF10 binding, fluorescence 635 nm, higher = more signal.
In assay [16] the test system is glycogen synthase kinase-3 (GSK3A per assay name; protocol says GSK3B). Put plainly: compounds binding glycogen synthase kinase-3 – biochemical, small-molecule microarray, 635 nm fluorescence, GSK3A, primary screen (AID 1103). Further: the record names both GSK3A and GSK3B. The following applies: fluorescence 635 nm, higher = more signal.
The target in assay [17] is Epidermal growth factor receptor (Homo sapiens) (UniProt P00533). Put plainly: compounds binding epidermal growth factor receptor – biochemical, small-molecule microarray, 635 nm fluorescence, primary screen (AID 1104).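 Further: score merges 667 nm emission intensity with spot signal to noise over triplicate slides.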 The conditions noted are these: EGFR binding, higher = more signal.
In assay [18] the target is Follistatin-related protein 3 (Homo sapiens) (UniProt O95633). Description: compounds binding follistatin-related protein 3 – biochemical, small-molecule microarray, 635 nm fluorescence, primary screen (AID 1105).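 Further: score merges emission near 667 nm and signal to noise per printed spot across three slides.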 The following applies: FSTL3 binding, higher = more signal.
The target in assay [19] is Dickkopf-related protein 1 (Homo sapiens) (UniProt O94907). Put plainly: small molecules binding DKK1 protein – biochemical, small-molecule microarray, 635 nm fluorescence scan, primary screen (AID 1106).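 Further: score merges emission near 667 nm with signal to noise over three replicate slides.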 The following applies: higher = more signal.
Assay [20] has as its system Inhibin beta A chain (activin A). Description: small molecules binding activin A – biochemical, small-molecule microarray, 635 nm fluorescence scan, primary screen (AID 1107).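 Further: mouse activin A protein probed at 4.33 µg/mL on printed slides; score merges bound-protein fluorescence near 667 nm with spot signal-to-noise.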 The following applies: INHBA, higher = more signal.

Sequence of Fibroblast growth factor 10 (Homo sapiens) (O15520 whole entry, looked up): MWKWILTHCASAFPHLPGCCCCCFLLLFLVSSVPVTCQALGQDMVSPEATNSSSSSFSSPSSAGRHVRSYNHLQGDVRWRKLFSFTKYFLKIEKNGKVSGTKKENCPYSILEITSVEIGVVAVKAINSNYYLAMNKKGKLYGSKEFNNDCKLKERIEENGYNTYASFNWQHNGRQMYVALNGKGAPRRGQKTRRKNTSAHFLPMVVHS
Sequence of Epidermal growth factor receptor (Homo sapiens) (P00533 whole entry, looked up): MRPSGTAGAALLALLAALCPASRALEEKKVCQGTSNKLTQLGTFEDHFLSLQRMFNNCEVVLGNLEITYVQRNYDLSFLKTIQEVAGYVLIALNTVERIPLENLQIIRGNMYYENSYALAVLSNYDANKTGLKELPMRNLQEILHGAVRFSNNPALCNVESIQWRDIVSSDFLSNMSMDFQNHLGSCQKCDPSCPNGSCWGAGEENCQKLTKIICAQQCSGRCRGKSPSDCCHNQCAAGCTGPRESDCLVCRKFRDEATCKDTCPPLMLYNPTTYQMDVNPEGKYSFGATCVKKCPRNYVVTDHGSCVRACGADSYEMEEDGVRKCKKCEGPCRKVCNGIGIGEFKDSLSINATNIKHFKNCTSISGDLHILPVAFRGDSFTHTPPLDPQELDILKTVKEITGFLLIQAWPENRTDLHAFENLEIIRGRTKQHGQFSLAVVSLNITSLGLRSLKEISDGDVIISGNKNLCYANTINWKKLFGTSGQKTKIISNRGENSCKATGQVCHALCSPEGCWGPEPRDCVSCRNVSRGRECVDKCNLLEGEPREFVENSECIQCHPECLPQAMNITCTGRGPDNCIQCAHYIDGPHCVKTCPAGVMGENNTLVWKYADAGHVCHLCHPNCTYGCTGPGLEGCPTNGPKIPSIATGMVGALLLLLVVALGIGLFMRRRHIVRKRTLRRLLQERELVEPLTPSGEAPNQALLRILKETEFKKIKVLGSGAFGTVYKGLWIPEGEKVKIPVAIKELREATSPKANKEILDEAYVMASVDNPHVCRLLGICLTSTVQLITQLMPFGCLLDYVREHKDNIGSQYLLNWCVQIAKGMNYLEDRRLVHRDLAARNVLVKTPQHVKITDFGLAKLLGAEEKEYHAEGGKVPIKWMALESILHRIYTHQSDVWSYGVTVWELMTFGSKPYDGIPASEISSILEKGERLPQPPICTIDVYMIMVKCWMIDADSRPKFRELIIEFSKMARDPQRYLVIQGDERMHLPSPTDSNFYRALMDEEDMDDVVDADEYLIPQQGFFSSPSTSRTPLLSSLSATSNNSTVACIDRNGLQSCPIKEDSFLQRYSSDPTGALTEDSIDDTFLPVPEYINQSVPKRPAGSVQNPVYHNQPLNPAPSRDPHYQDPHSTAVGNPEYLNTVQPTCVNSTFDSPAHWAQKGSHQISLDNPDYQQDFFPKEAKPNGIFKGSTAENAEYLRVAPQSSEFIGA
Sequence of Torsin-1A-interacting protein 2 (Homo sapiens) (Q8NFQ8 whole entry, looked up): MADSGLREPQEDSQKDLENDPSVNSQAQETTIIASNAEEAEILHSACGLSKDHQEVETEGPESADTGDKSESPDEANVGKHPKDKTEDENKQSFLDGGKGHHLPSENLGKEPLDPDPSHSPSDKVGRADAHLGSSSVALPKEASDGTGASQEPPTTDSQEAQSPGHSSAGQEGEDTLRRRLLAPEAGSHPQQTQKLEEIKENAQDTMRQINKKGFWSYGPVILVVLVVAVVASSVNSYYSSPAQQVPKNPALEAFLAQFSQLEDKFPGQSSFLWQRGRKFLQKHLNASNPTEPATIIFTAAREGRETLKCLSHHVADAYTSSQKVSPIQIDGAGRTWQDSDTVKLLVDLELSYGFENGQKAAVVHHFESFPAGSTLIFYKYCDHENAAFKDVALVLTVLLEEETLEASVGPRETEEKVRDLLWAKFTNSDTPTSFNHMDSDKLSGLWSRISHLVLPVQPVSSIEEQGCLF
Sequence of Dickkopf-related protein 1 (Homo sapiens) (O94907 whole entry, looked up): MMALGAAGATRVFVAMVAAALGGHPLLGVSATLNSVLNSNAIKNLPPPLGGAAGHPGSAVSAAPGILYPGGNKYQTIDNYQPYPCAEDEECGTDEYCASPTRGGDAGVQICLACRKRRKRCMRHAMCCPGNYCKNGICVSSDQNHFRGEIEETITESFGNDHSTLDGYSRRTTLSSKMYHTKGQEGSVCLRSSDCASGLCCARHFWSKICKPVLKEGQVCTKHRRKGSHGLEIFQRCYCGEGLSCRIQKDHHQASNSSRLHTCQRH
Sequence of Neurogenic locus notch homolog protein 3 (Homo sapiens) (Q9UM47 whole entry, looked up): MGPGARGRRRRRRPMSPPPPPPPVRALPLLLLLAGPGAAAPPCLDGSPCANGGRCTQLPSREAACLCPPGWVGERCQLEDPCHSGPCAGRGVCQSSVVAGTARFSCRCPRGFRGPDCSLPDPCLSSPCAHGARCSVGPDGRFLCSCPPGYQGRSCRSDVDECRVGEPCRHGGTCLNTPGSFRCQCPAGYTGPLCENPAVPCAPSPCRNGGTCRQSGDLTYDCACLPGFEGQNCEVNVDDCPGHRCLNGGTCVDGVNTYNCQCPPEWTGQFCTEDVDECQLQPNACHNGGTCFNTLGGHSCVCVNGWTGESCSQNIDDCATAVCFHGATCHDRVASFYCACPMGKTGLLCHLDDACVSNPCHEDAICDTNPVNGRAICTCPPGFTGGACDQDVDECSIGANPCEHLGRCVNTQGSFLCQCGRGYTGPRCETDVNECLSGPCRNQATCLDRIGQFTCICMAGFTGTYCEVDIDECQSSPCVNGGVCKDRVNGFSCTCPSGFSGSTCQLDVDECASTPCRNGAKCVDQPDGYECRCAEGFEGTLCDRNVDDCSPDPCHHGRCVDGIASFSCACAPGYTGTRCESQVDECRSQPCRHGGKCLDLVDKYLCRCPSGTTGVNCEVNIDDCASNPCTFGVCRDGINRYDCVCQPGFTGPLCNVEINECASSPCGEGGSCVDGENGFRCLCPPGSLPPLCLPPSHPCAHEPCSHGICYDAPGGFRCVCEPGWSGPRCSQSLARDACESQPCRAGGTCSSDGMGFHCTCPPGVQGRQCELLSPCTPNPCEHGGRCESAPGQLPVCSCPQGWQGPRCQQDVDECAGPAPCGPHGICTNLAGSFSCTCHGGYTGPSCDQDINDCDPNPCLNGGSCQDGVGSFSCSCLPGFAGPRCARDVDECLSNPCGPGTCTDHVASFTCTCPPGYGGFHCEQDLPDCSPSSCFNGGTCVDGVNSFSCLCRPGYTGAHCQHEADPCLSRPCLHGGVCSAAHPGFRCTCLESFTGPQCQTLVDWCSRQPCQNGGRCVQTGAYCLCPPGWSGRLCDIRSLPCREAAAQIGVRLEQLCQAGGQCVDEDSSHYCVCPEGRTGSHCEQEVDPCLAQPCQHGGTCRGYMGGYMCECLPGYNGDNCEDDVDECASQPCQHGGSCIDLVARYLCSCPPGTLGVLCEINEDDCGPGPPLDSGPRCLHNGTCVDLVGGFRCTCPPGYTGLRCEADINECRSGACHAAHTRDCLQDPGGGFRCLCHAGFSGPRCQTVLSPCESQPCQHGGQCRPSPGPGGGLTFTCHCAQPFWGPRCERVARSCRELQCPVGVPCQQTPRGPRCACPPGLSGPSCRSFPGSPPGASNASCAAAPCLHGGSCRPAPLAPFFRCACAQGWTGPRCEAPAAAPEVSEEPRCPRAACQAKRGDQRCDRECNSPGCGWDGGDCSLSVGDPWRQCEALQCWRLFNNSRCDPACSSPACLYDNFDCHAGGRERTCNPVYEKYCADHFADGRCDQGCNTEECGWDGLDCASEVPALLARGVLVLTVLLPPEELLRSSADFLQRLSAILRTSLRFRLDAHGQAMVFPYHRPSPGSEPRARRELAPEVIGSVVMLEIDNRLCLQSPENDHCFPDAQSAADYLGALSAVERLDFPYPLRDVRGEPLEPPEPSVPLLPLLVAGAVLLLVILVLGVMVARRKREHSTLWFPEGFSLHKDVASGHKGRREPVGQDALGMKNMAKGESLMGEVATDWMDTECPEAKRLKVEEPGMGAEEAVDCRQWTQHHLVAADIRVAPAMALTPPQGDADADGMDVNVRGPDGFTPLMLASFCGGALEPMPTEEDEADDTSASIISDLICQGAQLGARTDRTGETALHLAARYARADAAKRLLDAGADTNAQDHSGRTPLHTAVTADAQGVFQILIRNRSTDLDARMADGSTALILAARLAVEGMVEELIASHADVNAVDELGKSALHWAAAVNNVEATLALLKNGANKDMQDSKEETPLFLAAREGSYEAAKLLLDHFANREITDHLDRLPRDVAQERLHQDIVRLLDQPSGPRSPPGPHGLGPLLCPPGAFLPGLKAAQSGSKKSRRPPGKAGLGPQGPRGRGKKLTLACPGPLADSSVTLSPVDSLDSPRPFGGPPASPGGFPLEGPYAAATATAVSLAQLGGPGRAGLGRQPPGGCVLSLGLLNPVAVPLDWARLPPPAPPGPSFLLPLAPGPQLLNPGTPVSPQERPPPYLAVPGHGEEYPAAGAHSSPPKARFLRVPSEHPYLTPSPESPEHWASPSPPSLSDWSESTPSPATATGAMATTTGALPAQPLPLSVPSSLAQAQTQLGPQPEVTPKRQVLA
Sequence of Follistatin-related protein 3 (Homo sapiens) (O95633 whole entry, looked up): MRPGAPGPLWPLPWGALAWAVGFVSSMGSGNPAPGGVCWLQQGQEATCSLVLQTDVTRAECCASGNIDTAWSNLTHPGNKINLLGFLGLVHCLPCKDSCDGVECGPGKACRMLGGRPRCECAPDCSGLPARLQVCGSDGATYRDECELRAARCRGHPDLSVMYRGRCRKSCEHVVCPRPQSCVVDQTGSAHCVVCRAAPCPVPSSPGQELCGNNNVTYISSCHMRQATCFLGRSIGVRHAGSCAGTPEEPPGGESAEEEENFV

Regarding `CCO[C@H](c1cc(OC)cc([N+](=O)[O-])c1OC)[C@H](C)C=CCC(=O)OC`, the composite z-score in assay [1] is 1.11; in assay [5], -0.746; in assay [7], -0.233; in [8], 0.927; in assay [9], 0.0565; in [10], -0.123. Also, the composite z-score in assay [11] is 0.54; in assay [12], -0.295; in assay [13], -0.776; in [15], 0.0681; in assay [16], 0.117; in assay [17], 0.147. Moreover, the composite z-score came out at 0.385 in assay [18], 0.505 in assay [19] and 0.0666 in assay [20]. For the same compound, the z-score in assay [2] was -0.57 (inactive); in [3], -1.18 (inactive); in [4] it was -0.187 (inactive); in assay [6], 0.545 (inactive); in assay [14] it was 0.402 (inactive).
`CO[C@H]1COC(=O)[C@@H](Cc2ccccc2)NC(=O)[C@@H](C)COC(=O)CCC[C@@H]1C`: the composite z-score is 0.231 in [1]; -0.502 in assay [5]; -0.185 in assay [7]; 0.304 in assay [8]; -0.0051 in [9]; -0.0152 in assay [10]. For the same compound, the composite z-score in assay [11] is -0.0517; in assay [12], -0.242; in [13], -0.539; in assay [15], 0.517; in assay [16], -0.431; in assay [17] it was 0.304. In addition, the figures for the composite z-score in assay [18], in assay [19] and in assay [20] were 0.379, 0.601 and 0.296, respectively. Also, the z-score in assay [2] is -0.875 (inactive); in assay [3], -0.301 (inactive); in [4], -0.784 (inactive); in assay [6], 0.17 (inactive); in [14], -0.498 (inactive).
For `COc1ccc(COC(=O)NN=C2C[C@@H](O)[C@@H](O)[C@@H]3[C@@H]4C(=O)N(C5CCCCC5)C(=O)[C@@H]4CC[C@H]23)cc1`, the composite z-score in assay [1] is -0.416; in [5], 0.271; in assay [7], 0.432; in assay [8], -0.752; in [9], -1.19; in assay [10] it was -0.242. The composite z-score in [11] was -0.378; in [12] it was 1.07; in assay [13], 1.47; in assay [15] it was -0.485; in [16] it was -0.784; in assay [17], -0.575. Besides, the composite z-score was -0.558 in assay [18], -1.45 in [19] and 0.699 in [20]. The z-score was 0.494 (inactive) in assay [2]; 0.586 (inactive) in [3]; 0.818 (inactive) in assay [4]; -0.277 (inactive) in assay [6]; 1.3 (inactive) in assay [14].
For `CC(C)CCN1CCc2nc(COc3ccccc3)c3c(c2C1)CO[C@@H](C)C3`, the composite z-score in [1] was 0.0135; in assay [5], 1.25; in assay [7] it was 0.111; in [8], -0.0126; in assay [9] it was -0.149; in [10], -0.123. Moreover, the composite z-score was 0.605 in assay [11]; 0.179 in assay [12]; 0.844 in assay [13]; -0.185 in [15]; -0.113 in [16]; -0.0715 in [17]. The composite z-score in [18] is -0.204; in assay [19] it was -0.471; in assay [20], 0.71. Besides, the z-score in [2] is 0.377 (inactive); in [3], -0.438 (inactive); in assay [4], -0.531 (inactive); in assay [6] it was 1.17 (inactive); in assay [14] it was 0.893 (inactive).
Turning to `CCOC(=O)[C@H](CC(C)C)NC(=O)CCC1CC(OC(=O)NCCc2ccc(F)cc2)CC2(CCCC(COC(=O)NCCC(C)C)O2)O1` (stereo not given in full), the composite z-score in assay [1] was 0.201; in [5] it was 1.51; in [7] it was -0.107; in assay [8], 0.456; in assay [9], -0.496; in assay [10], -0.0778. The composite z-score in assay [11] was 0.264; in assay [12], -0.149; in [13], -0.424; in assay [15], 0.18; in [16], -0.0508; in [17] it was 0.0889. Besides, the results for the composite z-score in assay [18], in [19] and in assay [20] were 0.27, 0.324 and 0.175, respectively. Besides, the z-score in [2] was 0.0312 (inactive); in [3] it was 1.12 (inactive); in assay [4], 1.08 (inactive); in assay [6], -0.917 (inactive); in [14], -0.695 (inactive).

For the origin of these results see PubChem BioAssay.
